Laboratory results reported in the supplement of paper PMC11628255, “Interference of metal ions on the bioluminescent signal of firefly, Renilla, and NanoLuc luciferases in high-throughput screening assays” (Frontiers in Chemistry, 2024).
± gives the standard deviation of the averaged measurements.

Test system: firefly luciferase (FLuc)
Test: residual bioluminescent signal relative to negative control without GSH; higher = less interference (more residual luciferase signal)
Settings: screening conditions buffer
Protocol: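 Selected metal salts at 3-4 concentrations tested on purified FLuc, NLuc or RLuc in screening buffer with 0, 0.2 or 2 mM glutathione added; 10 min enzyme pre-incubation at RT, luminescence 10 min after substrate. Signal normalised to negative control without GSH (% N_VALUE); triplicate wells.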

[1] = metal salt concentration 1 mM, glutathione 0 mM
[2] = metal salt concentration 1 mM, glutathione 0.2 mM
[3] = metal salt concentration 1 mM, glutathione 2 mM

O=[N+]([O-])[O-].[Ag+] [silver nitrate]
residual bioluminescent signal (metal salt concentration 0.0001 mM, glutathione 0 mM): 58.4 ± 11% | residual bioluminescent signal (metal salt concentration 0.0001 mM, glutathione 0.2 mM): 63.3 ± 6% | residual bioluminescent signal (metal salt concentration 0.0001 mM, glutathione 2 mM): 0.242 ± 0.17% | residual bioluminescent signal (metal salt concentration 0.000243 mM, glutathione 0 mM): 1.26 ± 0.36% | residual bioluminescent signal (metal salt concentration 0.000243 mM, glutathione 0.2 mM): 64.7 ± 3.9% | residual bioluminescent signal (metal salt concentration 0.000243 mM, glutathione 2 mM): 0.483 ± 0.34% | residual bioluminescent signal (metal salt concentration 0.0005 mM, glutathione 0 mM): 0.58 ± 0.43% | residual bioluminescent signal (metal salt concentration 0.0005 mM, glutathione 0.2 mM): 61.9 ± 10% | residual bioluminescent signal (metal salt concentration 0.0005 mM, glutathione 2 mM): 0.58 ± 0.29% | residual bioluminescent signal [1]: 0.435 ± 0.38% | residual bioluminescent signal [2]: 0.918 ± 0.47% | residual bioluminescent signal [3]: 0.531 ± 0.3%

O=[N+]([O-])[O-].O=[N+]([O-])[O-].[Cu+2] [copper(II) nitrate]
residual bioluminescent signal (metal salt concentration 0.05 mM, glutathione 0 mM): 84.5 ± 15% | residual bioluminescent signal (metal salt concentration 0.05 mM, glutathione 0.2 mM): 54.9 ± 3.8% | residual bioluminescent signal (metal salt concentration 0.05 mM, glutathione 2 mM): 0.483 ± 0.17% | residual bioluminescent signal (metal salt concentration 0.125 mM, glutathione 0 mM): 86.3 ± 9.3% | residual bioluminescent signal (metal salt concentration 0.125 mM, glutathione 0.2 mM): 19.4 ± 1.1% | residual bioluminescent signal (metal salt concentration 0.125 mM, glutathione 2 mM): 0.531 ± 0.34% | residual bioluminescent signal (metal salt concentration 0.2 mM, glutathione 0 mM): 65.3 ± 11% | residual bioluminescent signal (metal salt concentration 0.2 mM, glutathione 0.2 mM): 5.12 ± 2% | residual bioluminescent signal (metal salt concentration 0.2 mM, glutathione 2 mM): 0.628 ± 0.44% | residual bioluminescent signal [1]: 0.628 ± 0.47% | residual bioluminescent signal [2]: 0.338 ± 0.17% | residual bioluminescent signal [3]: 0.435 ± 0.25%

O=[N+]([O-])[O-].O=[N+]([O-])[O-].[Zn+2] [zinc nitrate]
residual bioluminescent signal (metal salt concentration 0.5 mM, glutathione 0 mM): 100 ± 3.4% | residual bioluminescent signal (metal salt concentration 0.5 mM, glutathione 0.2 mM): 29.7 ± 6% | residual bioluminescent signal (metal salt concentration 0.5 mM, glutathione 2 mM): 0.435 ± 0.25% | residual bioluminescent signal [1]: 1.06 ± 0.55% | residual bioluminescent signal [2]: 0.918 ± 0.74% | residual bioluminescent signal [3]: 0.387 ± 0.17% | residual bioluminescent signal (metal salt concentration 1.20 mM, glutathione 0 mM): 0.387 ± 0.17% | residual bioluminescent signal (metal salt concentration 1.20 mM, glutathione 0.2 mM): 0.676 ± 0.36% | residual bioluminescent signal (metal salt concentration 1.20 mM, glutathione 2 mM): 0.676 ± 0.36% | residual bioluminescent signal (metal salt concentration 2.5 mM, glutathione 0 mM): 0.58 ± 0.29% | residual bioluminescent signal (metal salt concentration 2.5 mM, glutathione 0.2 mM): 0.87 ± 0.43% | residual bioluminescent signal (metal salt concentration 2.5 mM, glutathione 2 mM): 0.338 ± 0.34%
